# Data from PubChem BioAssay (NCI).
# About 83,000 compounds went through this panel and 20% of them were active in at least one assay; those are over-represented in the sample as a whole.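 96-well plates, one dose, 48 hours. Percent growth reported; active if below 10.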 A number with no mark means an inactive call. Active and inactive are the calls of the source.
# Columns and labels:
# Test in all cases: NCI-60 one-dose screen, 48 h (100 = growth as untreated, 0 = no growth, -100 = all killed)
# Settings in all cases: 10 µM unless noted
# T-47D breast = tested on: T-47D breast
# BT-549 breast = tested on: BT-549 breast
# MDA-MB-435 melanoma = tested on: MDA-MB-435 melanoma
# SW-620 colon = tested on: SW-620 colon
# HCT-116 colon = tested on: HCT-116 colon
# HCC-2998 colon = tested on: HCC-2998 colon
# KM12 colon = tested on: KM12 colon
# MDA-MB-468 breast = tested on: MDA-MB-468 breast
# MCF7 breast = tested on: MCF7 breast
Structure (SMILES),growth (T-47D breast),growth (BT-549 breast),growth (MDA-MB-435 melanoma),growth (SW-620 colon),growth (HCT-116 colon),growth (HCC-2998 colon),growth (KM12 colon),growth (MDA-MB-468 breast),growth (MCF7 breast)
CC12CC[C@@H]3[C@]4(C)COC(c5cn[nH]c5-c5cccc(Br)c5)O[C@@H]4CC[C@@]3(C)[C@@H]1CC(C1=CCOC1=O)O2 (stereo not given in full),17.7%,-3.03% (active),36.1%,48.5%,15.3%,35.6%,13.5%,17.4%,–
CCCCSc1nc(Nc2ccc(S(N)(=O)=O)cc2)c(C#N)c(-c2ccc(Cl)cc2)n1,75.5%,96.1%,56.2%,37.3%,1.12% (active),64%,74.7%,76%,–
CCOC(=O)c1ccc(Nc2nc(NN)nc(-c3ccc(F)cc3)c2C#N)cc1,94.7%,111%,111%,111%,102%,105%,109%,119%,–
COc1cc(-c2ccc(/C=N/NC(=O)c3[nH]c4ccc(Br)cc4c3-c3ccccc3)s2)cc(OC)c1OC,73.9%,85.9%,92.2%,–,68.2%,101%,82.3%,96.7%,72.1%
COc1c(F)ccc(C(=O)Nc2ccc3nc(NC(=O)C4CCCN(S(=O)(=O)c5cccc(C(F)(F)F)c5)C4)sc3c2)c1F (stereo not given),48.4%,54.3%,87.1%,99.9%,60.7%,107%,80%,101%,–
CC(=O)Nc1cccc(Nc2nc(NCc3ccccc3)c3ccccc3n2)c1,-60.1% (active),-86.8% (active),-92.8% (active),–,-74.7% (active),-98.8% (active),-66% (active),–,-77.2% (active)
CC12CC[C@@H]3[C@]4(C)COC(c5cn[nH]c5-c5ccc(Br)cc5)O[C@@H]4CC[C@@]3(C)[C@@H]1CC(C1=CCOC1=O)O2 (stereo not given in full),16.3%,21.7%,51.8%,62.1%,23.4%,55.8%,39%,9.94% (active),–
O=C(O)c1cccc(-c2ccc(/C=N/NC(=O)c3[nH]c4ccc(Br)cc4c3-c3ccccc3)o2)c1,55.3%,34.7%,43.9%,–,66.2%,84.8%,79.3%,-12.6% (active),53.1%
Cn1cc(-c2cc(N)n3nc(-c4cn(C)c5ncc(Br)cc45)cc3n2)c2cc(Br)cnc21,-4.13% (active),34.8%,-37.8% (active),-68.6% (active),-76.3% (active),-38.3% (active),-3.78% (active),-84.2% (active),–
COc1c(F)ccc(C(=O)Nc2ccc3nc(NC(=O)C4CCCN(S(=O)(=O)c5ccc(Cl)cc5)C4)sc3c2)c1F (stereo not given),52.6%,62.4%,101%,97.2%,65.3%,103%,–,80.2%,–
N#Cc1c(-c2ccc(Br)cc2)nc2n[nH]c(-c3ccc(Br)cc3)c2c1-c1ccc(C(F)(F)F)cc1,3.49% (active),11.3%,3.09% (active),–,6.76% (active),21.8%,10.9%,-4.16% (active),5.3% (active)
CC1=C(C(=O)OCc2ccccc2)C(c2c(O)cc(O)cc2O)n2c(nc3ccccc32)N1 (stereo not given),62.6%,55%,1.29% (active),–,26.1%,86.4%,46.3%,–,25%
CNC(=O)c1cc(Oc2ccc3nc(NC(=O)Nc4cccc(OC(F)(F)F)c4)sc3c2)ccn1,47.4%,0.174% (active),53.9%,–,17.2%,46.8%,53.1%,–,39.2%
O=C(O)c1ccc(-c2ccc(/C=N/NC(=O)c3[nH]c4ccc(Br)cc4c3-c3ccccc3)o2)cc1,15.1%,-7.86% (active),-49.6% (active),–,9.56% (active),5.76% (active),11.9%,-12.4% (active),9.15% (active)
N#Cc1cnn(C(=O)c2ccccc2Br)c1NC(=O)c1ccc(Br)cc1Cl,97%,91.1%,103%,–,103%,108%,102%,94.2%,95.4%
Cn1cc(-c2cc3nc(-c4cn(C)c5ncccc45)cc(N)n3n2)c2cc(Cl)ccc21,-70.9% (active),-94.6% (active),-81.1% (active),-86.3% (active),-94.4% (active),-97.8% (active),-37.2% (active),-95.5% (active),–
COc1ccc(/C=C/c2nc3ccccc3c(=O)n2CC(=O)Nc2ccc(Cl)cc2)cc1,66.5%,63.6%,90.5%,73.9%,35.4%,116%,61.3%,98%,–
CC12CC[C@@H]3[C@]4(C)COC(c5cn[nH]c5-c5cccc(Cl)c5)O[C@@H]4CC[C@@]3(C)[C@@H]1CC(C1=CCOC1=O)O2 (stereo not given in full),17.7%,0.371% (active),44.1%,50.6%,19.1%,40.7%,17.9%,7.22% (active),–
CCN(CC)C(=O)N/C(N)=N/c1nc2ccccc2s1,12.6%,16.5%,37.5%,–,43.4%,88.2%,73.9%,5.79% (active),37.6%
Cc1c(C(=O)NNC(=O)c2ccc(Cl)cc2)nnn1-c1ccc(Cl)cc1,89.9%,94.1%,98.5%,–,85.3%,109%,101%,89.4%,81.2%
Cc1c(C(=O)NNC(=O)Nc2ccc(Cl)cc2)nnn1-c1ccc(Br)cc1,88.8%,102%,99.7%,–,90.7%,106%,103%,91%,85%
CSc1ccc(C(=O)Nc2ccc3nn(/C(C#N)=C/c4ccccn4)nc3c2)cc1,-26% (active),-90.1% (active),-44.9% (active),–,-93.8% (active),-99.8% (active),-43.6% (active),-90.7% (active),-78.6% (active)
COc1cc(/C=C/C(=O)c2nnn(-c3ccc(Cl)cc3)c2C)cc(OC)c1OC,43.2%,36.8%,2.83% (active),–,26.2%,23.1%,20.8%,-20.7% (active),8.67% (active)
COc1cc(-c2cc(-c3cccc(OCC(=O)O)c3)[nH]c(=O)c2C#N)cc(OC)c1OC,103%,100%,106%,–,92.8%,110%,105%,96.7%,97.1%
O=C(N/N=C/c1ccc(-c2ccc(O)cc2)o1)c1[nH]c2ccc(Br)cc2c1-c1ccccc1,19%,-13.3% (active),-14.7% (active),–,4.35% (active),-23.6% (active),2.17% (active),-16.6% (active),-3.44% (active)
CCOC(=O)C1=C(N)N(c2ccccc2)C2=C(C(=O)CC(C)(C)C2)C1c1ccc(Cl)cc1Cl (stereo not given),20.9%,33.4%,29.5%,–,13.6%,37.5%,18.7%,3.8% (active),9.22% (active)
NS(=O)(=O)c1ccc(-n2cc(-c3cccc(NC(=O)c4cc(C(F)(F)F)cc(C(F)(F)F)c4)c3)nn2)cc1,60.3%,98.7%,87.8%,–,46.7%,65.3%,21.9%,55.1%,59.6%
N#Cc1c(-c2ccc(Br)cc2)nc2n[nH]c(-c3ccc(Br)cc3)c2c1-c1ccc(F)cc1,74.6%,107%,102%,–,95.3%,108%,105%,110%,78.7%
